KB-3-1 tox – qHTS assay for MDR1-selective chemotherapeutics: Primary screen using the parental adenocarcinoma cell KB-3-1. AID 1347075, 2019. KB-3-1 viability, CellTiter-Glo ATP luminescence, 72 h. 400,000 tested, 1.4% active. Potency, µM (doses to about 46.1 µM), actives largely listed as cytotoxic; also: % is scaled to controls: 0 for no effect and ±100 for the full control effect; nearly all actives have a fitted effect of over 60% in size
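Here the drug-naive KB-3-1 line serves as comparator for MDR sub-line selectivity; cells received compound titrations, 72 h at 37 °C, then CellTiter-Glo readout.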
ELG1 repair inh – qHTS screen for small molecules that inhibit ELG1-dependent DNA repair in human embryonic kidney (HEK293T) cells expressing luciferase-tagged ELG1; HEK293T ELG1-luciferase reporter, luminescence, 16 h; DNA damage induced by 5-fluorouridine; Potency, µM (highest dose often 46.1 µM), for the others: at the highest dose activity change, negative = inhibition, hits mostly inhibitors; 330,000 tested, 2.3% active; also: % is scaled to controls: 0 for no effect and ±100 for the full control effect; nearly all actives have a fitted effect of over 55% in size
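Step one: seed 2,000 cells per well. Step two: pin-transfer compound or DMSO alongside 5-fluorouridine. Step three: incubate 16 hr, 37 °C, 5% CO2. Step four: add ONE-Glo, wait 30 min, read luminescence.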
KB-V1 cytotox – qHTS assay for MDR1-selective chemotherapeutics: Primary screen using the drug-selected MDR subline cells KB-V1; AID 1347076, 2019; KB-V1 MDR cells viability, CellTiter-Glo, 72 h; Potency, µM (titrated, usually from 46.1 µM), most hits filed as cytotoxic; 400,000 tested, 3.4% active; also: % is scaled to controls: 0 for no effect and ±100 for the full control effect; nearly all actives have a fitted effect of over 60% in size
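Luminescent ATP read-out (CellTiter-Glo, 10 min) measures survival of drug-selected KB-V1 MDR cells after 72 h, 37 degrees C compound exposure. Medium: phenol-red-free DMEM, 10% FBS. Values from fitted concentration-response curves.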
SW480 rereplic – A quantitative high throughput screen for small molecules that induce DNA re-replication in SW480 colon adenocarcinoma cells; SW480 DNA re-replication, Hoechst DNA content imaging, 48 h; 340,000 tested, 1.8% active; Potency, µM (highest dose often 46.1 µM), without a hit: at the top dose re-replication activation, hits mostly activators; AID 624297, 2012; also: % of control where 0% means no effect; nearly all actives have a fitted effect of over 55% in size
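Treated cells incubate 48 hr (37 C, 5% CO2), are stained 40 min with Hoechst, and nuclear fluorescence is enumerated; a rise in nuclei with high DNA signal marks re-replication.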
MCF10A rerep – A quantitative high throughput screen for small molecules that induce DNA re-replication in MCF 10a normal breast cells | MCF 10A DNA re-replication, Hoechst nuclear intensity, 48 h | Potency, µM (highest dose often 46.1 µM), inactives show at the top dose activity, positive = re-replication, usual class: activators | 350,000 tested, 2.9% active | AID 624296, 2012; also: % of control where 0% means no effect; nearly all actives have a fitted effect of over 50% in size
Starred values were filed as active, the others as inactive; i = inactive; ? = inconclusive; . = no result given; [ ] = another dose, or the depositor's remark. Most compounds without a hit are left out; they make up all but 8.1% or so of the library. Calls follow the shape of the dose curve; as a rule, active = well fitted curve in the direction sought with a large enough effect; inconclusive = small, poorly fitted or top-dose-only effect, or another doubt; inactive = no such curve, though single readings can be large; an effect the other way counts as inactive or inconclusive. Potency is read from the fitted curve at half-maximal effect.

SMILES | KB-3-1 tox | ELG1 repair inh | KB-V1 cytotox | SW480 rereplic | MCF10A rerep
COCCn1c(=O)[nH]c2cc(C(=O)NCCN3CCN(c4ccc(OC)cc4)CC3)ccc2c1=O | i | 9.2µM* | i | -2% | -3%
CCOC(=O)c1cc(CC)sc1NC(=O)c1ccc(N2CCOCC2)c([N+](=O)[O-])c1 | i | 3% | i | -3% | 27%
O=C(Nc1ccc(-n2cccn2)cc1)C1CCCCN1Cc1cccc2c1OCO2 (stereo unspecified) | 4.1µM* | 8.2µM* | ? | ? | 3.7µM*
Cc1ccc(-n2c(SCC(=O)OC(C)C)nnc2-c2ccccn2)cc1 | i | 3% | 21µM* | 1% | -3%
Cc1cc(C)nc(-n2nc(C)c(Sc3ccc(F)cc3)c2N)n1 | i | ? | ? | 18µM* | 3.3µM*
O=S(=O)(Nc1nc2ccccc2[nH]1)c1ccccc1 | i | ? | 21µM* | -1% | -1%
C/C(=N/NC(=O)c1ccoc1C)c1ccc(N2CCOCC2)cc1 | i | ? | i | -11% | -3%
CCc1sc(C(=O)N(CCOC)c2c(N)n(Cc3ccccc3)c(=O)[nH]c2=O)cc1C | i | . | i | . | .
CCOc1ccc(/C=N/NC(=S)Nc2c(C)cccc2C)cc1 | ? | 18µM* | i | ? | 20%
CN(C)c1ccc(/C=C/c2cccc[n+]2[O-])cc1 | i | ? | i | ? | -36%
CC(C)(C)OC(=O)NCCCCCc1cn([C@@H](CO)C(=O)NCCCCCCCCCCC(=O)N2CCN(C(=O)OC(C)(C)C)CC2)nn1 | ? | 3.2µM* | i | -1%[9.22 µM] | ?
O=c1cnn(Cc2ccc(Cl)c(Cl)c2)c2ccccc12 | ? | -20% | ? | -14% | 8%
O=C1C=C(Nc2ccccc2)c2ccccc2C1=O | 5.8µM* | 9.2µM* | ? | 2.6µM* | 5.8µM*
CCc1ccc(Cn2ncc3c(C(=O)O)cc(C)nc32)cc1 | i | . | i | -5% | -2%
Cc1ccc2sc(N(CCCN(C)C)C(=O)c3ccc(S(=O)(=O)N(C)C4CCCCC4)cc3)nc2c1C | 23µM* | -14% | 18µM* | ? | 23µM*
CCOC(=O)c1c(C)nc2sc(C(=O)Nc3ccc(C(C)=O)cc3)c(N)c2c1-c1ccc(OC)cc1 | ? | -21% | ? | 2.3µM* | 26%
Cc1ccc(NN2C(=O)C=C(c3ccc(Cl)cc3)C2=O)cc1 | ? | ? | 12µM* | ? | 15µM*
CCOC(=O)c1sc(NC(=O)CSc2nc3ccccc3o2)c(C(=O)OCC)c1C | i | -8% | i | -8% | ?
Cc1nc(Oc2ccc(Cl)cc2)c2oc3ccccc3c2n1 | i | -11% | ? | -3% | 2%
COC(=O)c1ccc(CSc2nnc(Nc3ccccc3OC)s2)o1 | i | -12% | i | 17% | 9.2µM*
O=C(Nc1ccc2nc(-c3ccco3)c(-c3ccco3)nc2c1)N1CCN(c2ccccn2)CC1 | i | 12µM* | ? | ? | ?
O=C(Cc1cccc([N+](=O)[O-])c1)Nc1cccc(C(=O)N2CCOCC2)c1 | i | -17% | i | 1% | 15%
CCCC[C@@H]1CNC(=O)C(=O)N1CCCC | i | . | i | . | .
COC(=O)c1cc(C(=O)c2ccc(Cl)cc2Cl)cn1C | ? | 7% | 13µM* | -11% | 0%
Cc1csc(NC(=O)c2cc3c(s2)CCCCC3)n1 | i | ? | ? | 12% | 16µM*
NC(=O)c1cc(Sc2ccccc2)nc2ccccc12 | i | . | i | ? | 4%
COc1ccc(/C=N/Nc2nccnc2Cl)c(OC)c1 | i | ? | i | 5% | 3%
CN(Cc1ccco1)Cc1ccc(O)c2ncccc12 | i | ? | i | ? | 11%

Screening results as filed in PubChem BioAssay.
